PubChem BioAssay (Tox21)
Records with an inconclusive call do not appear. Activity calls are given as the source filed them. Unless noted, calls come from the whole dose curve; as a rule, active = well fitted curve in the direction sought with a large enough effect in the repeat runs; inconclusive = weak or mixed curves; inactive = no such curve, though single readings can be large; an effect the other way counts as inactive or inconclusive.

Legend:
[1] = target: Retinoic acid receptor RXR-alpha (Homo sapiens) (UniProt P19793); assay: qHTS assay to identify small molecule agonists of the RXR signaling pathway (AID 1159527; calls by dose curve; note: nearly all actives have a fitted effect of over 35% in size)
Retinoic acid receptor RXR-alpha (Homo sapiens), sequence (P19793 whole entry, looked up): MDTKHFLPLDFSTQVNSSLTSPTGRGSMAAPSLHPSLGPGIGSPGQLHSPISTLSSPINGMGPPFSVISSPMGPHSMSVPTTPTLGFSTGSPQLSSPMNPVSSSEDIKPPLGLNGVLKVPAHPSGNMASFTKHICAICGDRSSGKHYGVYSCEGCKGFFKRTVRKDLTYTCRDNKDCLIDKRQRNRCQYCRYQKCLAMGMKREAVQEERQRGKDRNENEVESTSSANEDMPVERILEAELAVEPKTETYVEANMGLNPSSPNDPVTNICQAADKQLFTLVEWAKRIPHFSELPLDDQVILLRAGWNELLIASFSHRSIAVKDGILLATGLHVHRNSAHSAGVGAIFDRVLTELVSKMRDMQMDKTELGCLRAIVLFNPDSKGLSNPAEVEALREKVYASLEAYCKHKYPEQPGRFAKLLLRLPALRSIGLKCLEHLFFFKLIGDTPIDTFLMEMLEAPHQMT
Summary of the method: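 Fluorescence ratio readout (460 vs 530 nm) from GeneBLAzer RXR-alpha HEK 293T cells after 16 hr compound treatment; cells seeded 5 hr beforehand in low-serum, charcoal-stripped medium.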

[2] = qHTS assay to identify small molecule agonists of the RXR signaling pathway - cell viability counter screen (AID 1159529);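 note: HEK 293T cells carrying an RXR-alpha UAS beta-lactamase reporter; series mostly up to about 77 µM; nearly all actives have a fitted effect of over 50% in size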
Summary of the method: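 Viability read-out for the RXR-alpha agonist qHTS: luminescent CellTiter-Glo signal after 30 min at RT. HEK 293T bla reporter cells, 2% charcoal-stripped FBS, 16 hr compound incubation; tetraoctyl ammonium bromide as cytotoxic control.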

[3] = qHTS assay to identify small molecule antagonists of the retinoid acid receptor (RAR) signaling pathway - cell viability counter screen (AID 1159551); note: nearly all actives have a fitted effect of over 35% in size
Summary of the method: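 Seed C3RL4 cells; next day add compound, then retinol to 1 uM final; incubate 6 h at 37 C; add CellTiter-Glo; read luminescence after 30 min at RT.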

[4] = qHTS assay to identify small molecule antagonists of the retinoic acid receptor (RAR) signaling pathway (AID 1159552; note: nearly all actives have a fitted effect of over 50% in size)
Summary of the method: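 Using a RARE-driven luciferase construct in C3RL4 cells, retinol at 1 uM final provided the agonist stimulus while compounds were co-applied. After 6 hours at 37 C, luminescence was recorded to flag inhibitors of retinol signaling.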

[5] = qHTS assay to identify small molecule agonists of the retinoic acid receptor (RAR) signaling pathway (AID 1159553)
Summary of the method: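 Activation of retinol signaling was monitored via a RARE luciferase reporter in C3RL4 cells. After 6 hr compound treatment at 37 C, detection reagent was added for 30 min at room temperature before luminescence reading.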

[6] = qHTS assay to identify small molecule antagonists of the estrogen related receptor (ERR) signaling pathway from Tox21 library - cell viability counter screen (AID 1224834); note: nearly all actives have a fitted effect of over 30% in size
Summary of the method: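 CellTiter-Fluor fluorescence measured; ERR cells; 17.5 h compound incubation at 37 C; 30 min reagent step.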

[7] = target: Luciferin 4-monooxygenase (Photinus pyralis) (UniProt P08659); assay: qHTS assay to identify small molecule inhibitors of firefly luciferase (AID 1224835); note: series mostly up to about 120 µM; nearly all actives have a fitted effect of over 25% in size
Luciferin 4-monooxygenase (Photinus pyralis), sequence (P08659 whole entry, looked up): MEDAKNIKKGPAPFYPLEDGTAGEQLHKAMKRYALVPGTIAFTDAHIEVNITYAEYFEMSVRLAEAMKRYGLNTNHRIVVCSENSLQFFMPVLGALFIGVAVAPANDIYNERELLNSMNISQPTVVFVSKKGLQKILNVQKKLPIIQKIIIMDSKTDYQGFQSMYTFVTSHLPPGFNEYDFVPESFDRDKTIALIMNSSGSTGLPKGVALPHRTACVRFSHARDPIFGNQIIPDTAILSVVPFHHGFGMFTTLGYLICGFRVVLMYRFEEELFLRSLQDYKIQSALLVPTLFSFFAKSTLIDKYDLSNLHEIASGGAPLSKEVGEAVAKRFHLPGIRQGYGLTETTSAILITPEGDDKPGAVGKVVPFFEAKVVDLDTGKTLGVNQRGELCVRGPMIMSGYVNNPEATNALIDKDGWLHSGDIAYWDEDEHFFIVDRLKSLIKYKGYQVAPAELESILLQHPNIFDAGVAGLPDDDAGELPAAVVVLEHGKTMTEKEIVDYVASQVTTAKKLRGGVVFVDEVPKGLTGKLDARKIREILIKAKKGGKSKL
Summary of the method: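 Inhibition of purified Photinus luciferase is measured by luminescence. Substrate levels (D-luciferin, ATP) sit at their KM values. Each compound is tested in a concentration series.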

[8] = qHTS assay to identify small molecule agonists of the constitutive androstane receptor (CAR) signaling pathway - cell viability counter screen (AID 1224836); note: series mostly up to about 92 µM; nearly all actives have a fitted effect of over 45% in size
Summary of the method: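 Multiplexed viability check: HepG2-CYP2B6-hCAR cells, 15-point compound dosing, 0.75 uM PK11195 final, 23 h at 37 C, CellTiter-Fluor fluorescence.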

[9] = qHTS assay to identify small molecule antagonists of the constitutive androstane receptor (CAR) signaling pathway - cell viability counter screen (AID 1224837); note: series mostly up to about 92 µM; nearly all actives have a fitted effect of over 45% in size
Summary of the method: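 Using CellTiter-Fluor, viability is scored in HepG2 cells stably carrying hCAR and a 2.2kb CYP2B6 reporter after 23 hr compound exposure across 15 concentrations, with CITCO present at 50 nM.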

[10] = target: Nuclear receptor subfamily 1 group I member 3 (Homo sapiens) (UniProt Q14994); assay: qHTS assay to identify small molecule antagonists of the constitutive androstane receptor (CAR) signaling pathway (AID 1224838);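 note: HepG2 cells stably expressing hCAR with CYP2B6 luciferase reporter stimulated by CITCO; nearly all actives have a fitted effect of over 40% in size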
Nuclear receptor subfamily 1 group I member 3 (Homo sapiens), sequence (Q14994 whole entry, looked up): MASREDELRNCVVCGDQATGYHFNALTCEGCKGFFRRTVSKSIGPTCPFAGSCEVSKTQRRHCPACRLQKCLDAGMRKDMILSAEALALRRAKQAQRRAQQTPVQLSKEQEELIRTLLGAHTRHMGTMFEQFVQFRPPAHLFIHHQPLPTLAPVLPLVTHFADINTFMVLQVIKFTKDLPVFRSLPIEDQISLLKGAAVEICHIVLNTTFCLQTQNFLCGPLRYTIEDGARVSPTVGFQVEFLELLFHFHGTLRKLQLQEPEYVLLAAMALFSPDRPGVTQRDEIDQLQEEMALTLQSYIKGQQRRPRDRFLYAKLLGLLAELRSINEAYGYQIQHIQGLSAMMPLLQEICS
Summary of the method: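 Reporter luminescence was quantified after 24 h exposure of hCAR/CYP2B6-2.2kb double-stable HepG2 cells to compounds at 15 concentrations in the presence of 50 nM CITCO final.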

[11] = target: Nuclear receptor subfamily 1 group I member 3 (Homo sapiens) (UniProt Q14994); assay: qHTS assay to identify small molecule agonists of the constitutive androstane receptor (CAR) signaling pathway (AID 1224839);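 note: HepG2 cells stably carrying human CAR and a CYP2B6 luciferase reporter; series mostly up to about 92 µM; nearly all actives have a fitted effect of over 15% in size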
Summary of the method: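 Using human hepatoma HepG2 cells engineered with hCAR and a CYP2B6-2.2kb reporter, 15-concentration compound series were incubated 24 h alongside PK11195 at 0.75 uM final, with luminescence quantified afterwards.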

[12] = qHTS assay to identify small molecule antagonists of the estrogen related receptor signaling pathway with the pleiotropic PPARgamma coactivator (PGC) from Tox21 10K library - cell viability counter screen (AID 1224840; active = well fitted cell-killing curve with a large enough effect in the repeat runs, not every such curve was filed as active; note: nearly all actives have a fitted effect of over 40% in size)
Summary of the method: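 Here the PGC/ERR cells serve as a cytotoxicity control: they are exposed to compounds for 17.5 hours at 37 C, and live-cell signal is quantified using CellTiter-Fluor fluorescence.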

[13] = qHTS assay to identify small molecule antagonists of the estrogen related receptor signaling pathway with the pleiotropic PPARgamma coactivator (PGC) from Tox21 10K library (AID 1224841; call rule not given here; note: series mostly up to about 92 µM; actives are mostly falling curves and most rising ones were filed inactive; nearly all actives have a fitted effect of over 50% in size)
Summary of the method: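 Each well held 2,000 PGC/ERR cells, pre-incubated six hours (37 C, 5% CO2). Test substances in DMSO were added by pin tool and left for 18 h at 37 C before luciferase detection by One-Glo.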

[14] = qHTS assay to identify small molecule agonists of the estrogen related receptor signaling pathway with the pleiotropic PPARgamma coactivator (PGC) from Tox21 10K library (AID 1224842); note: nearly all actives have a fitted effect of over 15% in size
Summary of the method: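 Luminescence from One-Glo (30 min, room temperature) measured after PGC/ERR cells had 18 h at 37 C with pinned compound (23 nL in DMSO). Cells had been seeded at 2,000 per well and pre-incubated 6 h.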

Measured: Potency

CC(=O)Nc1ccc(C)c(Cl)c1
not listed: [13] | [14]
inactive: all other assays above

N#CSCC(=O)O
not listed: [11]
inactive: all other assays above

CCC(=O)Nc1ccc(O)cc1
not listed: [10] | [11] | [13] | [14]
inactive: all other assays above

OC[C@H]1O[C@@H](O[C@H]2[C@H](O)[C@@H](O)[C@H](O)O[C@@H]2CO)[C@H](O)[C@@H](O)[C@H]1O
inactive: all assays above

NC(=O)Cc1cccc(C(=O)c2ccccc2)c1N
not listed: [10] | [12] | [13] | [14]
inactive: all other assays above

CCOC(=O)c1cc(=O)c2c(OCC(COc3cccc4oc(C(=O)OCC)cc(=O)c34)OC(=O)[C@@H](N)CCCCN)cccc2o1
not listed: [11]
inactive: all other assays above

Cc1ccc([N+](=O)[O-])cc1Cl
not listed: [10]
inactive: all other assays above

CC(CNC1CCCCC1)OC(=O)c1ccccc1 (stereo not given)
not listed: [11]
inactive: all other assays above

CCN1CC(CCN2CCOCC2)C(c2ccccc2)(c2ccccc2)C1=O (stereo not given)
not listed: [11]
inactive: all other assays above

O=S(=O)(O)C(F)(F)F
not listed: [11]
inactive: all other assays above

C=Cc1ccccc1
not listed: [10] | [13] | [14]
inactive: all other assays above

CCOc1ccc(OCC)c(Cl)c1
not listed: [11]
inactive: all other assays above

O=C(Cl)c1cccc([N+](=O)[O-])c1
inactive: all assays above

OCCN(CCO)c1ccccc1
not listed: [10] | [11] | [13] | [14]
inactive: all other assays above

CN1CCN(N)CC1
not listed: [10] | [12] | [13] | [14]
inactive: all other assays above

O=C(O)[C@@H]1CSCN1
not listed: [10] | [13] | [14]
inactive: all other assays above

CC(=O)OC1C2(C)CCC(C2)C1(C)C (stereo not given)
not listed: [10] | [11]
inactive: all other assays above

CCCCC(=O)O[C@]1(C(=O)CO)[C@H](C)C[C@H]2[C@@H]3CCC4=CC(=O)C=C[C@]4(C)[C@@]3(F)[C@@H](O)C[C@@]21C
not listed: [10] | [11]
inactive: all other assays above

CC/C=C\CCOC(=O)C(C)C
not listed: [10] | [11] | [13] | [14]
inactive: all other assays above

CCCCCCCOC(=O)CCC
not listed: [11]
inactive: all other assays above
